# Screening results as filed in PubChem BioAssay.
# HT1080NT lethal: kills 2HG-producing HT-1080-NT fibrosarcoma cells; actives 1.6% (n = 360,000); Potency, µM (titrated, usually from 46.1 µM), without a hit: at the highest dose activity, negative = less viability, most hits filed as cytotoxic; HT-1080-NT fibrosarcoma viability, CellTiter-Glo ATP luminescence, 48 h;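 also: NT is the 2HG producing partner of a matched IDH1 knockdown line; potency is read from the fitted curve at half-maximal effect; 0% = DMSO-treated cells and -100% = media-only wells without cells; nearly all actives have a fitted effect of over 55% in size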
#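 Luminescent CellTiter-Glo readout after 48 hours of compound exposure at 37 degrees C defined viability of HT-1080-NT cells. Activity was normalized to DMSO wells and cell-free media wells; concentration-response curves were fitted and assigned curve classes.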
# HT1080 IDH1KD tx: toxicity to HT-1080 IDH1 knockdown cells (counter line) | Potency, µM (series often up to 46.1 µM), for the others: at the highest dose activity, negative = toxicity, hits mostly cytotoxic | AID 686971 | actives 2% (n = 360,000) | HT-1080 IDH1 knockdown viability, ATP luminescence, 48 h;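 also: potency is read from the fitted curve at half-maximal effect; 0% = DMSO wells and -100% = cell-free medium wells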
#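 Knockdown cells (IDH1KD HT-1080) received compounds 2 h after plating at 750 cells/well and were kept 48 h at 37 °C in 5% FBS RPMI. A CellTiter-Glo luminescence read gave % activity for curve fitting.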
# TDP1 cell CPT: DT40-hTDP1 cell growth loss with CPT; chicken DT40 Tdp1-/-;hTDP1 cells + 20 nM CPT, ATP luminescence, 48 h; Potency, µM (top dose mostly 46.2 µM), for inactives: at the highest dose activity change, negative = growth inhibition, actives largely listed as inhibitors; actives 12% (n = 420,000); AID 686979; also: potency is read from the fitted curve at half-maximal effect; nearly all actives have a fitted effect of over 55% in size
#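 Chicken DT40 Tdp1-/- cells complemented with human TDP1, 400 cells/well, exposed to compounds plus 20 nM camptothecin for at least 48 h at 37 C; viability read as ATP content by CellTiter-Glo luminescence.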
# ELG1 repair inh: ELG1-dependent DNA repair inhibition | HEK293T ELG1-luciferase reporter, luminescence, 16 h; DNA damage induced by 5-fluorouridine | Potency, µM (series often up to 46.1 µM), for inactives: at the highest dose activity change, negative = inhibition, hits mostly inhibitors | actives 2.3% (n = 330,000) | AID 504467; also: potency is read from the fitted curve at half-maximal effect; nearly all actives have a fitted effect of over 55% in size
#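 Luminescence from the luciferase reporter, measured 30 min after ONE-Glo reagent at room temperature, was the read-out. Beforehand, 2,000 cells per well were exposed for 16 hr at 37 °C to 5-fluorouridine together with compound or vehicle.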
# TDP1 cell noCPT: qHTS for Inhibitors of human tyrosyl-DNA phosphodiesterase 1 (TDP1): qHTS in cells in absence of CPT; DT40 Tdp1-/- hTDP1 cells, no CPT, ATP luminescence, 48 h; Potency, µM (top dose mostly 46.2 µM), without a hit: at the top dose activity change, negative = growth inhibition, hits mostly inhibitors; actives 15% (n = 420,000); AID 686978, 2013; also: potency is read from the fitted curve at half-maximal effect; nearly all actives have a fitted effect of over 55% in size
#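 Chicken DT40 Tdp1-/- cells stably complemented with human TDP1 were seeded at 400 cells/well with DMSO in place of 20 nM camptothecin. After compound pinning, cells grew at least 48 hr at 37 °C; viability read by CellTiter-Glo luminescence.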
# IL1B secr inh: inhibitors of inflammasome signaling (IL-1 beta secretion); THP-1 LPS/ATP IL-1B secretion, AlphaLISA, 16 h; hits give low values; activity change, % at 57.5 µM; actives 4.7% (n = 360,000); in the data active = activity change below about -50%; inconclusive = mostly about -30% to -49%
#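 THP-1 cells pretreated 1 hr with compounds (up to 57.5 uM final), then stimulated with LPS (250 ng/mL final) plus ATP (1.25 mM final); secreted IL-1B measured by AlphaLISA after 16 hr, decreased signal indicating inhibition.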
# Active calls of the source: *; ? = inconclusive; nt = no result shown; [ ] = remark or other dose. Hits are enriched below; roughly 19% of the tested compounds scored in any of these assays. Unless noted, calls follow the shape of the dose curve; as a rule, active = well fitted curve in the direction sought with a large enough effect; inconclusive = small, poorly fitted or top-dose-only effect, or another doubt; inactive = no such curve, though single readings can be large; an effect the other way counts as inactive or inconclusive. Unless noted, % is scaled to controls: 0 for no effect and ±100 for the full control effect.
SMILES,HT1080NT lethal,HT1080 IDH1KD tx,TDP1 cell CPT,ELG1 repair inh,TDP1 cell noCPT,IL1B secr inh
Cc1ccc(S(=O)(=O)N2C3CCCCC3O[C@H]2CC(=O)OCc2ccccc2)cc1 (stereo not given in full),2%,0%,?,nt,?,12
CC1CCN(C(=O)c2ncn3c2c(=O)[nH]c2cccnc23)CC1,7%,9%,-6%,nt,-22%,8
CC(C)c1ccc(C(=O)Nc2cc(-c3ccccc3F)nn2-c2ccccc2)cc1,nt,nt,21µM*,nt,10µM*,nt
COc1ccc(N=C2NC(=O)/C(=C/c3ccc(O)c(OC)c3)S2)cc1,-16%,2%,?,?,?,-67*
Cc1nnc(NC(=O)C2CSC3(C)CCC(=O)N23)s1 (stereo not given),16%,13%,-17%,-7%,-3%,4
COc1ccc(CCNC(=O)C2CC3Cn4c(nc5cc6ccccc6cc54)C3N2C)cc1 (stereo not given),3%,6%,15µM*,3%,21µM*,-12
CC(C)C[C@@H](CN1CCC[C@@H]1CN1C(=S)NC[C@@H]1Cc1ccccc1)N1C[C@H](Cc2ccc(O)cc2)N(CC2CCCCCC2)C1=S,?,18µM*,13µM*,nt,18µM*,-15
COc1ccc(CCNC(=O)CSc2nnnn2-c2cccc(C(C)=O)c2)cc1OC,nt,nt,-4%,nt,-28%,nt
CC(C(=O)NC1CCCC1)N1CCN(Cc2ccccc2)CC1 (stereo not given),16%,5%,-6%,-9%,0%,7
COc1ccc2nc(SCC(=O)NCc3ccc(OC)c(OC)c3)[nH]c2c1,15%,10%,-12%,0%,-27%,13
O=C(Nc1ccc2c(c1)OCCO2)c1oc2ccccc2c1NC(=O)C1CC1,-9%,-11%,?,?,?,-2
C=CCNc1nc(N2CCCCC2)c(C#N)c2c1CN(Cc1ccccc1)CC2,?,?,23µM*,23µM*,23µM*,-6
CCC1CN(C(=O)N2CCC(C(=O)NCCc3cc(OC)ccc3OC)CC2)c2ccccc2O1 (stereo not given),nt,nt,16µM*,nt,21µM*,nt
COCCCNC(=O)c1c(NC(=O)c2cccs2)sc2c1CCCC2,7%,2%,-22%,?,?,-10
O=C(COC(=O)/C=C/c1ccco1)Nc1ccc(F)cc1Cl,16%,19%,13%,5%,29%,11
CC(C)NC(=O)C1(C)CCCN1C(=O)c1ccccc1Br (stereo not given),?,19%,-2%,nt,1%,50
COc1ccc(-c2nc(C(F)(F)F)c(OC)o2)cc1OC,17%,19%,?,8%,?,?
CC(Sc1nc(N)cc(N)n1)C(=O)NCCC1=CCCCC1 (stereo not given),3%[9.24 µM],-2%,-2%,?,9%,9
O=C(O)c1ccccc1C(=O)Nc1ccc(Oc2ccc3ccccc3c2)cc1,-22%,-4%,11%,?,-23%,19
CCCN1C(=O)C(=O)N(CC(=O)N2c3ccccc3NC(=O)CC2C)C1=O (stereo not given),9%,7%,3%,nt,1%,12
CCC(C)(C)C(=O)Nc1ncc(S(=O)(=O)c2ccc([N+](=O)[O-])cc2)s1,-16%,-27%,?,?,?,58
COc1cccc(C(=O)N(Cc2ccccc2)Cc2cc3cc4c(cc3[nH]c2=O)OCCO4)c1,?,?,13µM*,?,21µM*,-11
CCOC(=O)c1c(NC(=O)c2cc(OCC)c(OCC)c(OCC)c2)sc2c1CCCCC2,nt,nt,?,nt,23µM*,nt
COc1cc(C(=O)OCC#N)ccc1OCc1c(C)noc1C,?,26µM*,?,?,23µM*,81
CC(C)CN(CCCNC(=O)c1cc(-c2cccs2)nc2ccccc12)CC(C)C,nt,nt,-10%,nt,-16%,nt
SMILES,HT1080NT lethal,HT1080 IDH1KD tx,TDP1 cell CPT,ELG1 repair inh,TDP1 cell noCPT,IL1B secr inh
CC(C)C[C@@H]1Cc2[nH][nH]c(=O)c2[C@H](C(C)C)O1,-9%,?,?,nt,-18%,0
CCOC(=O)Cn1c(=NC(=O)C2COc3ccccc3O2)sc2cc(S(N)(=O)=O)ccc21 (stereo not given),-3%,-1%,?,-18%,21µM*,-13
O=C(COC(=O)CCc1c[nH]c2ccccc12)Nc1ccccc1C(F)(F)F,3%[9.24 µM],0%,?,7%,-6%,19
CCCCCOc1ccc(C(=O)CCN2CCOCC2)cc1,?,?,5.8µM*,?,8.2µM*,-18
COc1ccc(CCN(C)CCCC(C#N)(c2cc(OC)c(OC)c(OC)c2)C(C)C)cc1OC (stereo not given),1%,-15%,?,-6%,21µM*,-24
Cn1c(=O)c2c(nc(N3CCOCC3)n2Cc2cccc(Br)c2)n(C)c1=O,nt,nt,9.2µM*,nt,5.8µM*,nt
OC(c1ccccc1)C(O)C(c1ccccc1)N1CCCCC1 (stereo not given),11%,5%,12%,nt,-1%,0
CN1C(=O)[C@H]2[C@@H](c3ccc(C(F)(F)F)cc3)N[C@]3(CCCN(Cc4cccn4C)C3=O)[C@H]2C1=O,-4%,0%,23µM*,nt,16µM*,-19
Cc1cc(-n2c(C)cc(C(=O)CSc3nnnn3-c3ccc(Cl)cc3)c2C)no1,-25%,7%,?,-22%,7.3µM*,-1
CN(C)c1ccc(/C=N/NC(=O)c2ccc3c(c2)OCCO3)cc1,2%,-2%,-28%,?,-15%,0
Cc1ccc(NC(=O)CN2CCN(S(=O)(=O)c3ccc(C(C)C)cc3)CC2)cc1F,nt,nt,21µM*,nt,?,nt
O=C(NCCc1nc2ccccc2n1Cc1ccc(F)cc1)c1ccco1,nt,nt,-10%,nt,?,nt
O=S(=O)(NCC1CCN(c2ccc(S(=O)(=O)N3CCOCC3)cc2)CC1)c1ccccc1,-20%,0%,-22%,6%,?,-13
COc1ccc(NC(=O)Cn2ccc(C(F)(F)F)n2)cc1S(=O)(=O)N1CCOCC1,24%,20%,15%,1%,-24%,-6
